Source: PubChem BioAssay (NCI)
Where “and” joins values, the source holds several entries; their conditions need not be identical. Identical values can stand only once. This is part of a sample that, as a whole, favours compounds with a hit. Of some 79,000 tested, about 15% had one in any assay. Unmarked numbers belong to inactive results. Calls of active or inactive are those of the source. Cut-off read from the data, not from the text of the source: active = growth inhibition above about 70%; inactive = the rest.

Tests used:
[1] = NCI Yeast Anticancer Drug Screen. Data for the rad50 strain (AID 155);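 note: 0% = growth of vehicle-only cultures of the same strain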; conditions: S. cerevisiae rad50 strain growth inhibition, hits give high values; at 50.0 µM unless noted
How it was run: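 Compounds were tested on a yeast strain with an engineered DNA damage repair alteration; the reported value is growth inhibition normalised to vehicle treatment.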

[2] = NCI Yeast Anticancer Drug Screen. Data for the mec2-1 strain (AID 157); conditions: S. cerevisiae mec2-1 strain, hits give high values; at 50.0 µM unless noted
How it was run: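 Strain: mec2-1 (DNA repair/cell cycle alteration). Compound exposure, then growth measured; inhibition expressed relative to vehicle.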

[3] = NCI Yeast Anticancer Drug Screen. Data for the sgs1 mgt1 strain (AID 161);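 note: 0% = growth of cultures given vehicle only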; conditions: S. cerevisiae sgs1 mgt1 strain, hits give high values; at 50.0 µM unless noted
How it was run: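 Genetically altered yeast, compound exposure, growth inhibition relative to vehicle.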

[4] = NCI Yeast Anticancer Drug Screen. Data for the cln2 rad14 strain (AID 165);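 note: 0% = growth equal to vehicle treated cultures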; conditions: S. cerevisiae cln2 rad14 strain, hits give high values; at 50.0 µM unless noted
How it was run: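 Compounds are applied to the cln2 rad14 yeast strain, and growth is then compared with that of vehicle-treated cultures to give inhibition.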

[5] = NCI Yeast Anticancer Drug Screen. Data for the bub3 strain (AID 167); conditions: S. cerevisiae bub3 mutant strain, hits give high values; at 50.0 µM unless noted
How it was run: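 Growth of a checkpoint-deficient yeast mutant is measured after compound exposure. Values represent inhibition relative to vehicle.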

[6] = NCI Yeast Anticancer Drug Screen. Data for the mlh1 rad18 strain (AID 175); conditions: S. cerevisiae mlh1 rad18 strain growth inhibition, hits give high values; at 50.0 µM unless noted
How it was run: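 Read-out is yeast growth inhibition, calculated against vehicle-only controls. The compound was applied to a strain engineered with DNA damage repair alterations.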

SMILES | growth inhibition [1] | growth inhibition [2] | growth inhibition [3] | growth inhibition [4] | growth inhibition [5] | growth inhibition [6]
NNC(=O)CC(=O)NN | 6.9% | 2.05% | -11.4% | -10.7% | 2.95% | 18.4%
O=[N+]([O-])c1ccc(NN=C2CCCCC2)c([N+](=O)[O-])c1 | 9.1% | -18.2% | 1.8% | -39.6% | 2.7% | 30.6%
CC1(C)OC(=O)C(Cc2ccccc2)(Cc2ccccc2)C(=O)O1 | 2.2% | -19.9% | -11.8% | 30.1% | -17.1% | -13.9%
N#Cc1[nH]c(=O)n(-c2ccc([N+](=O)[O-])cc2)c1N | -29.4% | -59.8% | -25.1% | -1.7% | -12.1% | -39.9%
c1nc2c([nH]1)CCNC2c1ccc(C2NCCc3[nH]cnc32)cc1 (centres undefined) | 1.65% | -1.65% | 1.3% | -38.9% | -14.1% | -2.95%
C=C1C(=O)C23CC1CCC2C12CO[C@H](O)[C@H]1C(C)(C)[C@H](OC(C)=O)C[C@H]2OC3=O (some centres undefined) | 4.75% | 4.15% | 1.8% | 6.1% | 0.85% | -76.2%
CC(C)COC(c1ccccc1)c1ccccc1 | -9.5% | -9.75% | 5.15% | 18.8% | -12.8% | -4.75%
COC(=O)C(CCCCCCCC(C(=O)OC)c1nc2n(c1O)C(=N)N=N2)c1nc2n(c1O)C(=N)N=N2 (centres undefined) | -20.6% | -3.75% | -7.95% | 11.8% | 10.2% | 4.75%
Cc1cc(C)[nH]c(=O)c1 | 9.2% | 0.75% | -2.75% | 3.8% | 20.1% | 4.4%
Cc1ccc(NC(=O)Oc2ccc(-c3ccccc3)cc2Br)c(Br)c1 | 52.1% | 58% | 54.6% | 40% | 51.9% | 53.7%
CCCC(C)C(C(=O)OCC)C(=O)OCC (centres undefined) | 2.6% and -5.35% | -14.5% and -5.6% | -9.85% and 10.9% | 21.5% and -17.4% | -11.3% and -14% | -15.3% and -7.4%
O=C1CSC(c2ccc(O)cc2)N1c1nncs1 (centres undefined) | 0.4% | -0.75% | 16.8% | -0.55% | 5.6% | 11.9%
CC/C=N\N1C(N)=C(C#N)C(C#N)(C#N)C1CC (centres undefined) | 6.05% | 10.2% | -18.9% | 4.75% | -12.8% | -27.9%
O=C1/C(=C/c2cccc(Cl)c2)CCCc2ccccc21 | 21.9% | 13.8% | 33.2% | 11.3% | 62.5% | 44.4%
O=c1n(-c2ccccc2)c(=O)n2n1C1C3C4C5C3C2C5(F)C41 (centres undefined) | -7.3% | 8.45% | 5.95% | 13.7% | 6.75% | 12.3%
CC[N+]1(CC)CCOC(=O)C1 | -15.8% | -2.6% | -3.9% | 22.9% | -19.4% | -26.9%
COC1OC(COC(=O)NCCCCC(=O)C(F)(F)F)C(O)C(O)C1O (centres undefined) | 3.6% | 22.6% | -0.5% | 29.9% | 28.2% | 11.6%
O=c1cc(N2CCOCC2)n2ccccc2n1 | -4.4% | -4.15% | 8% | -20.6% | -8.35% | 8.1%
Cc1ccc(N=C2S/C(=C3/CCC=C3N3CCOCC3)N(c3ccc(Cl)cc3)C2=Nc2ccc(C)cc2)cc1 | -8.9% | -13.4% | -14.9% | -14.6% | -22.4% | -28%
Cc1ccc2c(N=Nc3ccc(C(=N)N)cc3)ccc(O)c2n1 | 99.3% (active) | 99.4% (active) | 99.5% (active) | 98.2% (active) | 99.2% (active) | 99.2% (active)

SMILES | growth inhibition [1] | growth inhibition [2] | growth inhibition [3] | growth inhibition [4] | growth inhibition [5] | growth inhibition [6]
CCOC(=O)c1[nH]c(C)c(C#N)c1C | -34.4% | -26.6% | -12.7% | -34.6% | -20.8% | -19.1%
CN(/N=C/c1cccs1)c1ccc(Cl)cc1[N+](=O)[O-] | -29.4% | -8.95% | -13.8% | 0.95% | -7.45% | -1%
Nc1cccc2c1nc(NCCO)c1ccccc12 | 23.8% | 3.5% | -15.6% | -4.5% | 10.7% | 49.1%
C[C@@]1(O)C2CC3CC1(c1ccccc1)CC(/C3=N/O)/C2=N\O (some centres undefined) | -14.3% | -17.6% | -1.8% | 26.2% | -16.7% | 8.3%
CC(=O)N1C(=O)CC23c4cccc([N+](=O)[O-])c4C(=O)N2CCCN13 (centres undefined) | 8.8% | 0.35% | 0.9% | 10.6% | -21.8% | 17.4%
c1ccc(-c2nc3ccccc3s2)cc1 | 25.2% and 18.6% | -22.4% and -0.5% | 24.1% and -17.9% | 23.8% and -20.2% | 8.55% and -4.35% | 40.4% and 2.6%
CCC(=O)COc1ccc(NC(NC(=O)C(C(F)(F)F)C(F)(F)F)(C(F)(F)F)C(F)(F)F)cc1 | 16.2% | -24.8% | 6.5% | 29.2% | -3.3% | -16%
O=C(CC(=O)C(F)(F)F)c1ccccc1.O=C(CC(=O)C(F)(F)F)c1ccccc1.[Mn] | -1.85% | -0.35% | 19.2% | -13.7% | 3.6% | 18.5%
CC1(C)OC1CS(=O)c1ccccc1 (centres undefined) | -6.1% | -5.4% | -14.5% | -17.4% | 5.5% | -42.8%
O=C1c2ccccc2C(=O)C1c1ccc2ccccc2n1 | 7.85% | -7.95% | 3.35% | 2.6% | 7.05% | -7.95%
Cc1ccc(/C=C/C(=O)C(C)CN(C)C)cc1C (centres undefined) | -1% | -15.4% | 26.1% | 0.95% | 0.3% | 9.65%
COC1OC(COC(c2ccccc2)(c2ccccc2)c2ccccc2)C(O)C(O)C1O (centres undefined) | 40.7% | 47% | 42.6% | 84.5% (active) | 38% | 41.1%
O=C1CN(CCc2ccccc2)CC(=O)N2C(c3ccccc3)CCCN12 (centres undefined) | 62.7% | 38.5% | 65.2% | 42.2% | 52% | 43.4%
COC(=O)c1cc2ccc(OC(C)=O)c(OC(C)=O)c2cn1 | 20.2% | -20.2% | 6.05% | 9.3% | 3.35% | 19.9%
CCCCCC(=O)OCCSCCOC(=O)CCCCC | 4.55% | 1.3% | -5.85% | -39.1% | 10.8% | 0.2%
O=C1CSC(c2ccccc2Cl)N1c1n[nH]c(=S)s1 (centres undefined) | -13.8% | -17.6% | -9.5% | -55% | -23.6% | 1%
CCOC(=O)c1c(C)cc(=O)oc1C | -8.65% and 3.95% | 7.55% and -1.6% | -4.65% and -3.25% | -31.3% and -11.1% | 2.3% and -1.7% | -11.8% and 8.75%
CC1=CC(C)C(C(=O)OCC(C)C)C(C(=O)OCC(C)C)C1 (centres undefined) | -13.2% | -6% | -5.1% | 1.45% | 23% | -22.4%
Cc1c(CC#N)cc(C)c2c3c([nH]c12)-c1ccccc1CC3 | 35.5% | 35.2% | 44% | 11.8% | 37.5% | 18.9%
